Among the data in PubChem BioAssay (NCI) are growth values, retold here.

Among the test systems are T-47D breast; BT-549 breast; MDA-MB-435 melanoma; SW-620 colon; MCF7 breast; HCT-116 colon; HCC-2998 colon; KM12 colon.
Assay in all cases: NCI-60 one-dose screen, 48 h (100 = growth as untreated, 0 = no growth, -100 = all killed)
Common to all, as to details: 10 µM unless noted

This is part of a sample that, as a whole, favours compounds with a hit. Of some 83,000 tested, about 20% had one in any assay.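 The endpoint reported here, percent growth, reads 100 for growth as untreated, 0 for no net growth and -100 for all cells dead.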 A number with no mark means an inactive call. Active and inactive are the calls of the source. How the source made its calls: active means growth percent below 10; inactive means the rest.

For the compound `O=C(CCOCCNC(=O)COc1ccc2c(c1)OCC(c1ccc(F)cc1)C2=O)NCCCC(O)(P(=O)(O)O)P(=O)(O)O` (stereo not drawn), the growth with T-47D breast is 101%; in the test with BT-549 breast it was 105%; in the test with MDA-MB-435 melanoma, 102%; in the test with SW-620 colon, 101%; in the test on MCF7 breast, 89%; in the test with HCT-116 colon it was 101%. Further, the growth in the test with HCC-2998 colon was 98%; in the test on KM12 colon, 100%.

For `COc1cccc2nc3n(c12)C(c1c(F)cccc1F)SC3` (stereo not drawn), the growth is 104% in the test on T-47D breast; 108% in the test on BT-549 breast; 106% with MDA-MB-435 melanoma; 106% in the test on SW-620 colon; 104% with MCF7 breast; 93.8% with HCT-116 colon. Also, the growth is 99.9% with HCC-2998 colon and 100% with KM12 colon.

On to `O=C1c2cccc3cccc(c23)C(=O)N1N1C(=O)c2cccc3c(NC4CCCCC4)ccc(c23)C1=O`, for which the growth was 88.4% in the test with T-47D breast; 97.8% with BT-549 breast; 102% in the test with MDA-MB-435 melanoma; 98.7% in the test on SW-620 colon; 88.8% in the test with MCF7 breast; 98.9% in the test with HCT-116 colon. Besides, the growth is 108% in the test on HCC-2998 colon and 99.5% in the test on KM12 colon.

As for `Cn1cc(C(=O)c2nc(-c3cn(C)c4ccc(F)cc34)no2)c2cc(F)ccc21`, the growth is 91.2% with T-47D breast; 106% in the test on BT-549 breast; 111% in the test with MDA-MB-435 melanoma; 90.6% with SW-620 colon; 47.3% in the test with MCF7 breast; 98.1% with HCT-116 colon. Moreover, the figures for the growth in the test on HCC-2998 colon and in the test with KM12 colon were 84.6% and 95.2%, respectively.

As for `CC[C@H](C)C(=O)O[C@H]1CCC=C2C=C[C@H](C)[C@H](CC[C@@H]3CC=CC(=O)O3)[C@H]21`, the growth in the test on T-47D breast is 83.5%; with BT-549 breast, 87.5%; in the test on MDA-MB-435 melanoma, 86%; in the test on SW-620 colon it was 85.9%; in the test on MCF7 breast it was 72.3%; with HCT-116 colon, 48.5%. Further, the growth in the test with HCC-2998 colon was 101%; with KM12 colon it was 72.5%.

As to `CNc1ccc(Nc2cccc(C)c2)c2c1C(=O)c1ccccc1C2=O`, the growth with T-47D breast was 40.9%; with BT-549 breast, 110%; in the test on MDA-MB-435 melanoma it was 135%; in the test on SW-620 colon it was 85.4%; with MCF7 breast it was 10.2%; in the test on HCT-116 colon it was 92.4%. For the same compound, the values for the growth with HCC-2998 colon and with KM12 colon were 88.5% and 48.4%, respectively.

On to `O=c1c2cccc(F)c2sc2c(NCCCNCCO)nc3ccccc3c12`, for which the growth is 51.8% with T-47D breast; 72.6% in the test on BT-549 breast; 6.93% (active) with MDA-MB-435 melanoma; -68.1% (active) in the test with SW-620 colon; 20.2% in the test with MCF7 breast; 0.842% (active) with HCT-116 colon. The results for the growth with HCC-2998 colon and in the test with KM12 colon were -51.7% (active) and 9.05% (active), respectively.

`Oc1c(I)cc(I)cc1CNCCCN(Cc1ccccn1)Cc1ccccn1`: the growth was -57% (active) in the test on T-47D breast; -73.2% (active) in the test with BT-549 breast; -90.7% (active) in the test on MDA-MB-435 melanoma; -61.9% (active) in the test on SW-620 colon; -56.3% (active) in the test on MCF7 breast; -87% (active) in the test on HCT-116 colon. Besides, the growth is -82.5% (active) in the test with HCC-2998 colon and -85.1% (active) with KM12 colon.

Turning to `Cc1ccc(-c2nc3c(c(-c4ccccc4)nn3-c3ccccc3)c(-c3ccc(O)cc3)c2C#N)cc1`, the growth was 61.2% with T-47D breast; 76.8% with BT-549 breast; 64.5% in the test on MDA-MB-435 melanoma; 62.8% in the test on SW-620 colon; 26.4% in the test on MCF7 breast; 42.4% in the test on HCT-116 colon. Besides, the values for the growth with HCC-2998 colon and in the test on KM12 colon were 95.3% and 55.9%, respectively.

For the compound `Nc1nn(C(=O)Nc2ccc(Cc3ccccc3)cc2)c2ccc(Cl)cc12`, the growth in the test with T-47D breast is 41.4%; in the test on BT-549 breast, 55.9%; with MDA-MB-435 melanoma, 53.3%; in the test on SW-620 colon, 81.8%; with MCF7 breast it was 20.7%; with HCT-116 colon, 42.5%. Also, the growth in the test with HCC-2998 colon was 2.27% (active); in the test with KM12 colon it was 66.2%.

Take `COc1ccc2c(c1)nc(NNC(=O)c1cnccn1)c1cccn12`: the growth is 22.4% in the test on T-47D breast; 37.9% in the test with BT-549 breast; 33.7% in the test on MDA-MB-435 melanoma; 29.6% with SW-620 colon; 10.7% with MCF7 breast; 20.3% in the test on HCT-116 colon. Besides, the growth was 49.7% with HCC-2998 colon and 24.8% in the test with KM12 colon.

Regarding `COc1cc2oc(-c3ccc(O)cc3)cc(=O)c2c(O)c1-c1c(OC)cc(O)c2c(=O)cc(-c3ccc(O)cc3)oc12`, the growth with T-47D breast is 82.8%; in the test with BT-549 breast it was 46.7%; in the test on MDA-MB-435 melanoma it was 1.08% (active); in the test with SW-620 colon, 25.2%; with MCF7 breast it was 38%; with HCT-116 colon it was 20.5%. The growth in the test on HCC-2998 colon was 72.5%; in the test on KM12 colon, 43.4%.

With `CCOC(=O)c1cn2ncnc(Oc3ccc(NC(=O)NCCN(C)C)c(Cl)c3)c2c1C`, the growth with T-47D breast is 45.8%; in the test with BT-549 breast it was 77.8%; in the test on MDA-MB-435 melanoma, 46.1%; with SW-620 colon it was 31.5%; in the test with MCF7 breast, 61.6%; in the test on HCT-116 colon it was 36.4%. Moreover, the growth with HCC-2998 colon is 80.2%; in the test on KM12 colon, 93.3%.

On to `C=C(C)C1CCC2(C)OC2C1` (stereo not drawn), for which the growth in the test on T-47D breast is 117%; in the test on BT-549 breast, 99.3%; in the test with MDA-MB-435 melanoma, 98.2%; in the test with SW-620 colon, 110%; with MCF7 breast, 105%; in the test on HCT-116 colon it was 109%. The growth in the test on HCC-2998 colon was 114%; with KM12 colon it was 115%.

For `Cc1ccc(C2CC(c3ccc(Nc4ccnc5cc(Cl)ccc45)cc3)=NN2C=O)cc1` (stereo not drawn), the growth with T-47D breast was 38.3%; in the test with BT-549 breast it was 56.8%; in the test with MDA-MB-435 melanoma, 16.3%; with SW-620 colon, 68%; in the test with MCF7 breast it was 35.2%; in the test with HCT-116 colon, 57.6%. The growth in the test on HCC-2998 colon is 53.2%; with KM12 colon, 50.2%.

As for `Cc1ccc(-c2nc(N3CCN(CC(=O)Nc4ccc(Cl)cc4)CC3)c3ccccc3n2)cc1`, the growth in the test with T-47D breast was 80.2%; with BT-549 breast it was 102%; in the test with MDA-MB-435 melanoma, 96.4%; with SW-620 colon, 97.5%; in the test on MCF7 breast, 77.5%; with HCT-116 colon it was 89.9%. Besides, the values for the growth in the test on HCC-2998 colon and in the test on KM12 colon were 82.4% and 92.4%, respectively.
